Sampled rows, rich in hits. Any-hit rate of the full collection: about 12%.
G9a inh – inhibitors of human histone lysine methyltransferase G9a. Q96KQ7. G9a H3K9 monomethylation, AlphaScreen, 2 h. Potency, µM (doses to about 102 µM), for inactives: top-dose activity, negative = inhibition, actives largely listed as inhibitors. 350,000 tested, 8.8% active. AID 504332; further: potency means the concentration at half of the fitted maximal effect; on the % scale 0 is the no-effect control and ±100 the full control effect; nearly all actives have a fitted effect of over 75% in size
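G9a (20 nM) preincubated 15 min RT with compounds, then 500 nM biotinylated H3K9 peptide and 20 uM SAM added; 2 h RT reaction. Monomethyl-H3K9 product detected by AlphaScreen with anti-H3K9me1 antibody, streptavidin donor and anti-rabbit IgG acceptor beads.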
JMJD2A Tudor inh – blocks the human JMJD2A Tudor domain. O75164. AlphaScreen JMJD2A-Tudor / H3K4me3 peptide binding. Potency, µM (top dose mostly 114 µM), without a hit: top-dose activity change, negative = inhibition, hits mostly inhibitors. 390,000 tested, 4.4% active. AID 504339; further: potency means the concentration at half of the fitted maximal effect; on the % scale 0 is the no-effect control and ±100 the full control effect; nearly all actives have a fitted effect of over 50% in size
PLK1 PBD inh – PLK1 (human) polo-box domain binding inhibition | AID 720504 | P53350 | Plk1 PBD binding of FITC phosphopeptide, fluorescence polarization | 360,000 tested, 2.8% active | Potency, µM, for inactives: max response, negative = inhibition, usual class: inhibitors; further: potency means the concentration at half of the fitted maximal effect; series mostly up to about 57 µM; on the % scale 0 is the no-effect control and ±100 the full control effect; nearly all actives have a fitted effect of over 65% in size
Target sequence (P53350 whole entry, looked up, the tested form may be a part): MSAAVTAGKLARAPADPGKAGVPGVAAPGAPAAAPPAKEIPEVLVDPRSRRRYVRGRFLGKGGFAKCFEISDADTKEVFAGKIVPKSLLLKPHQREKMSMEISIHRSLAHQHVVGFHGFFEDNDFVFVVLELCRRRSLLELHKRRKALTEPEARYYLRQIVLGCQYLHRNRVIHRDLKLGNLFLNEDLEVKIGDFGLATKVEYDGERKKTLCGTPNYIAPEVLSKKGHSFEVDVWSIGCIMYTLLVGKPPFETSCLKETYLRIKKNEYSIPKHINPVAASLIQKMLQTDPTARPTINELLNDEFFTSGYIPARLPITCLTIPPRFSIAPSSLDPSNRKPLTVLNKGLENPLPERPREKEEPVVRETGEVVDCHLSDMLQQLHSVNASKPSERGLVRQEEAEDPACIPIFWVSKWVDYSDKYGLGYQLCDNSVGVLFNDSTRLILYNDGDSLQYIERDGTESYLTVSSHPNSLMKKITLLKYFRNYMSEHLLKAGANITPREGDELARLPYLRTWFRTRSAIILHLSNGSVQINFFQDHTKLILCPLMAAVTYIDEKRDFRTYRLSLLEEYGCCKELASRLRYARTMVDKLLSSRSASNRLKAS
BAZ2B block – BAZ2B (human) inhibition. Potency, µM (highest dose often 114 µM), inactives show at the highest dose activity change, negative = inhibition, usual class: inhibitors. 360,000 tested, 4.4% active. AlphaScreen BAZ2B-H3K14Ac peptide displacement. AID 504333. Q9UIF8; further: potency means the concentration at half of the fitted maximal effect; on the % scale 0 is the no-effect control and ±100 the full control effect; nearly all actives have a fitted effect of over 60% in size
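AlphaScreen displacement of biotin-H3(5-23)K14Ac peptide (50 nM final) from BAZ2B (50 nM final) in PBS pH 7.4, 0.01% Tween-20; complex preformed 30 min RT, then compounds (top 110 uM) 30 min RT, beads 20 min dark.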
HP1b binding inh – inhibitors of HP1-beta chromodomain binding to methylated histone tails. AlphaScreen HP1-beta / biotin-H3K9me3 peptide binding. AID 540317. Potency, µM (top dose mostly 114 µM), without a hit: at the highest dose activity change, negative = inhibition, actives largely listed as inhibitors. P83916. 390,000 tested, 0.56% active; further: potency means the concentration at half of the fitted maximal effect; nearly all actives have a fitted effect of over 70% in size
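HP1-beta protein (50 nM final) preincubated 30 min at room temperature with biotinylated H3(1-18)K9me3 peptide (50 nM) in PBS pH 7.4, 0.01% Tween-20, then compound added for 30 min. AlphaScreen streptavidin donor/nickel chelate acceptor beads (10 ug/mL final), 30 min dark, luminescence read.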
PI5P4K alpha inh – PI5P4K alpha (human) kinase inhibition | P48426 | 330,000 tested, 1.2% active | max response, % | PI5P4Kalpha enzyme, ADP-Glo luminescence, 60 min; stronger effect = lower value; active means max response of -50% or lower; inconclusive means between -30% and -50%; inactive means -30% or higher; further: value at the top dose of about 77 µM; on the % scale 0 is the no-effect control and ±100 the full control effect
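Quantitative HTS of the MLSMR library against PI5P4Kalpha with substrate. ATP added last at 5 microM final; room temperature, 60 minutes. Remaining ATP depleted, ADP converted and read as luminescence.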
ADP-Glo counter – ADP-Glo luciferase interference, PI5P4K counter-screen. shares compounds with PI5P4K alpha inh. ADP-Glo detection counter-screen, luciferase luminescence, no enzyme. Potency, µM (doses to about 76.9 µM), without a hit: top-dose activity change, negative = inhibition, most hits filed as inhibitors. 1,100 tested, under 10 active. AID 743285
The depositor's hits bear a star; ? = inconclusive; · = no result given; [ ] = remark or other dose. Unless noted, the call rests on the fitted dose curve; in most records, active means well fitted curve in the direction sought with a large enough effect; inconclusive means small, poorly fitted or top-dose-only effect, or another doubt; inactive means no such curve, though single readings can be large; an effect the other way counts as inactive or inconclusive.

SMILES	G9a inh	JMJD2A Tudor inh	PLK1 PBD inh	BAZ2B block	HP1b binding inh	PI5P4K alpha inh	ADP-Glo counter
Cc1nn(-c2nc3ccccc3[nH]2)c(=O)c2ccccc12	-0.1%	-9.0%	-0.1%	-2.9%	31.0%	-60.1*	?
O=C(O)CC(O)CC(O)/C=C/c1c(C2CC2)nc2ccccc2c1-c1ccc(F)cc1 (configuration not stated)	25.3%[59 µM]	·	·	·	·	·	·
O=C(CSc1nc2[nH]c(=O)cc(O)c2s1)Nc1ccc(Br)cc1	19.7%[12.7 µM]	-4.7%	-5.3%	0.7%	30.1%	-52.1*	-1.2%
Cc1ccc(N=c2oc3cc(O)ccc3cc2C(N)=O)cc1	-13.8%	-33.9%[57.1 µM]	-14.2%	-36.4%	26.0%	-51.7*	-2.2%
CCN(CC)C(=O)[C@H]1CC(CC(=O)NCCC2=CCCCC2)C(=O)N2CCc3c([nH]c4ccc(OC)cc34)[C@]12C (some centres not stated)	·	-27.3%	-6.5%	·	35.7%	-1.1	·
O=C(Cn1cnc2scc(-c3cccc([N+](=O)[O-])c3)c2c1=O)NCc1ccco1	10.8%[59 µM]	22.4µM*	?	44.7µM*	?	-93.5*	4.5%
NC(=O)c1ccsc1NC(=O)COC(=O)CNC(=O)c1ccc(F)cc1	-9.6%[12.7 µM]	-19.0%	-10.6%	-6.1%	36.6%	-51.3*	1.7%
O=C(Cc1ccccc1)N[C@@H](Cc1ccccc1)C(=O)O	7.6%[59 µM]	-16.4%	-3.6%	-0.5%	37.8%	-25.5	·
COCCCNC(=S)NCCc1ccc(F)cc1	?	-3.6%	3.5%	8.8%	11.8%	1.8	·
O=C(CSc1n[nH]c(-c2cccnc2)n1)OC1CCCCC1	-2.2%	22.4µM*	11.9µM*	-20.7%	-8.8%	-66.0*	-8.1%
COCCCNC(=O)c1ccc2sc([C@@H]3O[C@H](CO)[C@H](O)[C@H](O)[C@H]3O)nc2c1	·	·	-10.6%	·	·	-0.7	·
O=C(Nc1ccc(-c2nc3ncccc3o2)cc1)c1ccco1	-35.5%[12.7 µM]	35.5µM*	10.6µM*	-3.8%	-13.0%	-53.0*	4.9%
c1ccc(-c2nc3nc4ccccc4nc3n2CC2CCCO2)cc1 (configuration not stated)	-0.1%	0.0%	-0.5%	-2.9%	23.5%	-4.6	·
Cc1cc(C(=O)OCC(=O)Nc2c(F)cccc2F)c(C)n1-c1ccccc1	-13.6%	20µM*	21.2µM*	?	?	-75.1*	-5.3%
O=C(c1ccc(-c2ccccc2Cl)o1)N1CCN(S(=O)(=O)c2cccs2)CC1	6.3%[0.501 µM]	-15.8%	-17.9%	-8.7%	-3.1%	-1.2	·
COc1cc(F)ccc1-c1cc(C(=O)NCc2cc(C(F)(F)F)cc(C(F)(F)F)c2)[nH]n1	·	·	-1.0%	·	·	-0.5	·
CCOc1ccc(Cl)cc1S(=O)(=O)n1cnc2ccccc21	-11.6%[59 µM]	-3.8%	0.0%	1.0%	18.5%	0.9	-6.9%
O=C(NC1CCCC1)C(c1ccncc1)N(C(=O)c1csnn1)c1ccccc1F (configuration not stated)	-7.6%	-6.7%	-8.6%	3.8%	12.0%	-51.6*	9.7%
Cc1cccc(NC(=O)CSc2nc3[nH]c(=O)cc(O)c3s2)c1	?	-12.9%	-20.9%	-0.5%	12.6%	-52.7*	6.3%
CCCCNC(=O)Cn1nc(N2CCN(c3ccccc3OC)CC2)ccc1=O	0.5%[59 µM]	-12.0%	·	?	24.6%	·	·
O=C(Nc1ccc(S(=O)(=O)Nc2nccs2)cc1)c1nn(-c2ccc(F)cc2)ccc1=O	?	56.2µM*	?	25.1µM*	-15.0%	-70.1*	-1.0%
CC1(C)OC(=O)C2(Cc3cc([N+](=O)[O-])ccc3N3CCCCC32)C(=O)O1 (configuration not stated)	·	-9.2%[57.1 µM]	·	·	19.1%[57 µM]	·	·
Cc1ccc(-c2csc(NC(=O)c3ccc(Br)cc3)c2C(=O)O)cc1	13.7%	-21.9%	?	-11.8%	24.5%	-76.7*	-0.1%

Compound activity deposited in PubChem by National Center for Advancing Translational Sciences (NCATS).
